# A selection: hits, their analogues and other compounds. The true share with any hit is near 5.2%.
# mIDH1 inhibitor – blocks human mutant IDH1 R132H enzyme; O75874; IDH1-R132H enzyme, NADPH consumption, diaphorase/resazurin fluorescence; Potency, µM (highest dose often 76.6 µM), actives largely listed as inhibitors; 390,000 tested, 0.093% active; also: nearly all actives have a fitted effect of over 65% in size
#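 IDH1-R132H (0.5 ug/mL) preincubated 30 min with compound, then NADPH (0.016 mM) and alpha-KG (2 mM) added; 80 min at RT, pH 7.5. Remaining NADPH coupled via diaphorase/resazurin to fluorescence (540/590 nm); concentration-response curves normalized to no-enzyme control.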
# TrxR1 substrate – is turned over as a substrate by rat TrxR1. O89049. Potency, µM (highest dose often 114 µM). 390,000 tested, 0.01% active. purified TrxR1 substrate turnover, NADPH consumption readout; also: nearly all actives have a fitted effect of over 50% in size
#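 Rat TrxR1, dispensed at 90 nM, was prereduced with 400 uM NADPH (final) for 5 min at ~22 deg C, then incubated with compound 15 min before 400 uM selenite. A first-read NADPH fluorescence drop versus no-compound background flagged substrates.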
# VDR inhibitor – blocks the human vitamin D receptor | VDR-SRC2-3 peptide fluorescence polarization, 2 h | Potency, µM, actives largely listed as inhibitors | 400,000 tested, 0.93% active | AID 504847
#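 Two reagent solutions held at 4 deg C in the dark were dispensed, compounds pinned at 23 nl, and the mixture incubated 2 h at room temperature. Read-out: fluorescence polarization of VDR–SRC2-3 peptide binding.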
# Sfp PPTase inh – Sfp phosphopantetheinyl transferase inhibition | Biochemical Sfp PPTase activity, qHTS | Potency, µM, hits mostly inhibitors | 310,000 tested, 3.5% active | Q9F4F7;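 also: the enzyme is Sfp with the accession as filed and its product quenches rhodamine fluorescence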
#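 Sfp 15 nM + cpd, 15 min RT; start w/ rhodamine-CoA 5 uM, BHQ-2-YbbR 12.5 uM (final); 50 mM Hepes pH 7.6, 10 mM MgCl2, 0.01% NP-40, 0.01% BSA; read 525/598 nm at 0 and 30 min.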
# TrxR1 inh – rat TrxR1 inhibition; recombinant rTrxR1, NADPH fluorescence consumption, selenite substrate; 390,000 tested, 1% active; O89049; Potency, µM (highest dose often 114 µM), usual class: inhibitors; also: nearly all actives have a fitted effect of over 65% in size
#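 Rat TrxR1 (90 nM in the dispensed reagent) was pre-reduced with 400 uM NADPH for 5 min at room temperature, then incubated with compound for 15 min. After 400 uM selenite was added, NADPH fluorescence (Ex 340/Em 450 nm) was followed for 8 min.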
# PLK1 PBD block – inhibitors of human PLK1 polo-box domain binding. Plk1 PBD binding of FITC phosphopeptide, fluorescence polarization. Potency, µM, hits mostly inhibitors. 360,000 tested, 2.8% active. AID 720504; also: series mostly up to about 57 µM; nearly all actives have a fitted effect of over 65% in size
# Target sequence (P53350 whole entry, looked up, the tested form may be a part): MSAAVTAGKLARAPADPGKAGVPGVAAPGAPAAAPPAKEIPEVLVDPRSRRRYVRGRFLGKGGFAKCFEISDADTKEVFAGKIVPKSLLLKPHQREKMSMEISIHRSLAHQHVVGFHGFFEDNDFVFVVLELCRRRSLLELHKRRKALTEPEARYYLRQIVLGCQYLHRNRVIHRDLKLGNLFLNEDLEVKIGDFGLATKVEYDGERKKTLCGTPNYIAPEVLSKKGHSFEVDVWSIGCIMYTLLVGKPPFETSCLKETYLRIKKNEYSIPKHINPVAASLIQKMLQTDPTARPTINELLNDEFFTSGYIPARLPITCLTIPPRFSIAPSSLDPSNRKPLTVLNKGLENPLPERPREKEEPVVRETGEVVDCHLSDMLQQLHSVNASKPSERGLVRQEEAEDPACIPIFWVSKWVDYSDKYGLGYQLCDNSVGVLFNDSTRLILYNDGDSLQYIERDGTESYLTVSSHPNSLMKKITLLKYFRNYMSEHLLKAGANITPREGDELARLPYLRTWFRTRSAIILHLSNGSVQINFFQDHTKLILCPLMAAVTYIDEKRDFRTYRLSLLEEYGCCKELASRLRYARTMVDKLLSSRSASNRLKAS
# A number is an active result; 0 = inactive; ? = inconclusive; - = not tested or not shown; [ ] = dose if it differs, or a comment. Calls follow the shape of the dose curve; as a rule, active = well fitted curve in the direction sought with a large enough effect; inconclusive = small, poorly fitted or top-dose-only effect, or another doubt; inactive = no such curve, though single readings can be large; an effect the other way counts as inactive or inconclusive.
SMILES,mIDH1 inhibitor,TrxR1 substrate,VDR inhibitor,Sfp PPTase inh,TrxR1 inh,PLK1 PBD block
CCN(c1ccc(OC)cc1)S(=O)(=O)c1nnc(NC(=O)COc2ccc(F)cc2)s1,0,0,0,0,0,26.7µM
Cc1cccn2c(=O)c3cc(C(=O)NCCc4ccccc4)c(=N)n(Cc4ccco4)c3nc12,0,0,0,32µM,0,0
CC(=O)NCCC(=O)NCc1ccc(F)cc1,0,0,0,0,0,0
Cc1nc(NS(=O)(=O)c2ccccc2)sc1C(=O)NN,0,0,0,0,0,0
CCN1CCN(C(c2ccc(OC)cc2)c2c(O)cc(C)n(Cc3ccco3)c2=O)CC1 (stereo not drawn),0,0,0,-,?,-
COc1ccc(OC)c(-c2c3c([nH]c(=S)c2C#N)CCCC3)c1,0,0,0,22.4µM,?,26.7µM
Cc1ccc(S(=O)(=O)CCC(=O)c2ccc(F)cc2)cc1,0,0,?,0,1.6µM,11µM
CCCc1c2c(cc3c(=O)cc(C(=O)OCC)oc13)CCCC2,0,0,?,0,0,21µM
COc1cccc2cc(C(=O)N(Cc3cccs3)Cc3cccs3)c(=O)oc12,-,0,0,-,0,-
Cn1cccc1/C=N/NC(N)=S,0,0,0,56.2µM,0,0
FC(F)(F)c1cc(Cl)c2nnc(-c3cccnc3)n2c1,0,0,0,0,0,0
Cc1ccc(-c2csc3nnc(SCC(=O)Nc4nsc(-c5ccccc5)n4)n23)cc1,0,0,0,0,0,0
CC(=O)N1c2ccc(S(=O)(=O)NCC3CCC(C(=O)NC4CCCCC4C)CC3)cc2CC1C (stereo not drawn),0,0,0,0,0,26.7µM
Cc1ccc(NC(=O)COC(=O)CCc2nc3ccccc3c(=O)[nH]2)cc1Cl,0,0,0,0,0,0
CN(C)CCSc1nc(-c2ccccc2)nc2c1COC(C)(C)C2,0,0,0,0,0,0
O=C(c1ccc(F)cc1F)N1CCCC(c2nc(-c3ccc(F)cc3)no2)C1 (stereo not drawn),0,0,0,0,0,0
CCc1ccc(NC(=O)c2nc(S(=O)(=O)Cc3ccccc3)ncc2Cl)cc1,-,-,-,0,-,-
O=C(Nc1ccccc1)C1=C(c2ccccc2)S(=O)(=O)CCS1(=O)=O,0,0,22µM,13µM,0.22µM,5.3µM
CCOC(=O)C1=C(O)C(=O)N(c2ccc(S(N)(=O)=O)cc2)C1c1cccc([N+](=O)[O-])c1 (stereo not drawn),0,0,0,0,0,0
O=[N+]([O-])c1cc([N+](=O)[O-])c2c(=Nc3ccccc3)n(-c3ccccc3)n(O)c2c1,0,0,?,?,0,5.97µM
O=C(N/N=C/c1ccccn1)C1CC1,0,0,0,79µM,0,0
COc1ccc2cc1Oc1ccc(cc1)CC1c3cc(c(OC)cc3CCN1C)Oc1c(OC)c(OC)c(OC)c3c1C(C2)N(C)CC3 (stereo not drawn),-,-,44.7µM,0,-,-
CS(=O)(=O)N(CC(=O)O)c1cc(C(F)(F)F)ccc1Cl,0,0,0,-,0,0
CC1C(=O)N2CCCc3cc(S(=O)(=O)Nc4ccc(Br)cc4F)cc1c32 (stereo not drawn),0,0,0,-,0,-
CCOc1ccc(N=C2NN=C(c3cc(C)n(CC4CCCO4)c3C)CS2)cc1 (stereo not drawn),0,0,0,56µM,0,0
SMILES,mIDH1 inhibitor,TrxR1 substrate,VDR inhibitor,Sfp PPTase inh,TrxR1 inh,PLK1 PBD block
CCCC1=NN2C(=N)/C(=C\c3cc(C)n(Cc4ccccc4)c3C)C(=O)N=C2S1,0,0,0,0,0,?
O=S(=O)(c1cccc(C(F)(F)F)c1)N1CCN(C(=S)NCc2ccco2)CC1,0,0,0,71µM,0,0
CC(=O)OC[C@@H]1O[C@@H](O/N=C2/C[C@@H](O)[C@@H](O)[C@@H]3[C@@H]4C(=O)N([C@@H](C)c5ccccc5)C(=O)[C@H]4CC[C@H]23)[C@H](OC(C)=O)[C@H](OC(C)=O)[C@@H]1OC(C)=O,-,-,-,0,-,-
CCN1CCOC(=O)C1CC(=O)Nc1ccc(Br)cc1 (stereo not drawn),0,0[11.4 µM],?,-,71µM,-
COc1ccc(CCC(C)Nc2cccc(F)c2)cc1 (stereo not drawn),0,0,0,45µM,0,0
COc1cccc(-n2c(-c3cccc(S(=O)(=O)N(C)C)c3)n[nH]c2=S)c1,0,0,0,50µM,0,0
CC(NC(=O)/C=C/c1ccco1)c1nc2ccccc2n1Cc1c(Cl)cccc1Cl (stereo not drawn),0,0,0,50µM,?,0
CS(=O)(=O)Nc1nnc(C2CCCC2)s1,0,0,0,0,0[11.4 µM],19µM
O=C(NCc1ccco1)c1cnn2c(C(F)(F)F)cc(-c3ccccc3)nc12,0,0,0,25µM,0,0
COc1ccc(/C=C/C(=O)c2ccc(Cl)s2)cc1O,0,0,79µM,0,0,0
COc1ccccc1-c1ccc([C@@H]2C[C@H]3[C@H](CON3C)CN2C(=O)c2ccco2)cc1,0,-,-,-,-,0
COCCN(C(=O)COC(=O)c1ccc2c(c1)OCO2)c1c(N)n(Cc2ccccc2)c(=O)[nH]c1=O,0,-,-,-,-,0
O=S1(=O)N[C@H](Cc2ccccc2)COc2cc(N3CCC[C@H]3CO)ccc21,-,-,-,-,-,0
COc1cc2c(cc1OC)CN(C(=O)CSc1nnc3scc(-c4ccccc4)n13)CC2,0,0,0,71µM,0,0
O=C1N=c2ccccc2=C1c1[nH]c(=S)[nH]c1O,0,0,0,0,0,0
O=C(O)c1csc(-c2cccc(Cl)c2)n1,0,0,0,0,0,27µM
CN(CC(=O)Nc1ccc2c(c1)CCC2)CC(=O)Nc1ccccc1Br,0,0,?,0,0,6.7µM
Cc1noc(C)c1-c1cncnc1NC1CC1,-,-,0,0,-,-
COc1cc(=O)[nH]c(SCC(=O)Nc2nc3c(s2)CCCC3)n1,0,0,?,0,0,12µM
O=C1C=CC(=O)C(CNc2ccc(C(=O)OCc3ccccc3)cc2)=C1,0,0[11.4 µM],?,-,0[11.4 µM],13.4µM
Cc1ccc(OCC(=O)Nc2ccc(NC(=O)c3ccccc3)c(C)c2)cc1,0,0,0,0,0,0
C=CCNC1=C(Cl)C(=O)N(c2ccccc2Cl)C1=O,0,0,0,0,25µM,0
COc1ccccc1NC(=O)Cn1nnc(-c2ccccc2NC(=O)c2cccs2)n1,0,0,0,50.1µM,0,0
COc1ccc(S(=O)(=O)N2N=C(c3ccc(NS(C)(=O)=O)cc3)CC2c2ccco2)cc1 (stereo not drawn),0,0,0,56µM,?,0
COc1cc(OC)c(C2CC(=O)N3CN(c4ccccc4)CSC3=C2C#N)cc1OC (stereo not drawn),0,0,10µM,3.2µM,32µM,27µM
Cc1ccc(OCC(O)CN2CCC(Cc3ccccc3)CC2)c(C)c1 (stereo not drawn),0,0,0,0,0,0
CC1Sc2ccc(S(=O)(=O)CCC(=O)N(C)Cc3ccco3)cc2NC1=O (stereo not drawn),0,0,0,0,0,?

# Screens (PubChem)
